# Test results published in publication PMC11062922 (Nature Chemical Biology, 2023).
# Where two headings read alike, the source gives them in different places.
# How the values were obtained:
# [1] = system: PLK4; conditions: read-out: apparent Kd, n = 1
# [2] = system: PRKAA2; conditions: read-out: apparent Kd, n = 1
substance,measurement,setting,value
Lestaurtinib,potency estimated from few doses,"[1]; compound concentrations:100 nM and 1000 nM (sheet 'Lestaurtinib' of Supplementary Table 1),run:Lestaurtinib_02566_R3,Plate:MR014",0.0927 µM
same,potency estimated from few doses,"[1]; compound concentrations:100 nM and 1000 nM (sheet 'Lestaurtinib' of Supplementary Table 1),run:Lestaurtinib_02572_R1,Plate:MR015",0.0501 µM
same,potency estimated from few doses,"[1]; compound concentrations:100 nM and 1000 nM (sheet 'Lestaurtinib' of Supplementary Table 1),run:Lestaurtinib_02572_R2,Plate:MR015",0.0776 µM
same,potency estimated from few doses,"[1]; compound concentrations:100 nM and 1000 nM (sheet 'Lestaurtinib' of Supplementary Table 1),run:Lestaurtinib_02577_R1,Plate:MR016",0.0559 µM
same,potency estimated from few doses,"[1]; compound concentrations:100 nM and 1000 nM (sheet 'Lestaurtinib' of Supplementary Table 1),run:Lestaurtinib_02577_R3,Plate:MR016",0.0351 µM
same,potency estimated from few doses,"[1]; compound concentrations:100 nM and 1000 nM (sheet 'Lestaurtinib' of Supplementary Table 1),run:Lestaurtinib_02584_R1,Plate:MR017",0.0566 µM
same,potency estimated from few doses,"[1]; compound concentrations:100 nM and 1000 nM (sheet 'Lestaurtinib' of Supplementary Table 1),run:Lestaurtinib_02584_R2,Plate:MR017",0.0798 µM
same,potency estimated from few doses,"[1]; compound concentrations:100 nM and 1000 nM (sheet 'Lestaurtinib' of Supplementary Table 1),run:Lestaurtinib_02584_R3,Plate:MR017",0.0763 µM
same,potency estimated from few doses,"[1]; compound concentrations:100 nM and 1000 nM (sheet 'Lestaurtinib' of Supplementary Table 1),run:Lestaurtinib_02601_R3,Plate:MR018",0.0591 µM
same,potency estimated from few doses,"[1]; compound concentrations:100 nM and 1000 nM (sheet 'Lestaurtinib' of Supplementary Table 1),run:Lestaurtinib_02606_R2,Plate:MR019",0.0687 µM
same,potency estimated from few doses,"[1]; compound concentrations:100 nM and 1000 nM (sheet 'Lestaurtinib' of Supplementary Table 1),run:Lestaurtinib_02606_R3,Plate:MR019",0.058 µM
same,potency estimated from few doses,"[1]; compound concentrations:100 nM and 1000 nM (sheet 'Lestaurtinib' of Supplementary Table 1),run:Lestaurtinib_02624_R1,Plate:MR020",0.169 µM
same,potency estimated from few doses,"[1]; compound concentrations:100 nM and 1000 nM (sheet 'Lestaurtinib' of Supplementary Table 1),run:Lestaurtinib_02624_R3,Plate:MR020",0.0472 µM
same,potency estimated from few doses,"[1]; compound concentrations:100 nM and 1000 nM (sheet 'Lestaurtinib' of Supplementary Table 1),run:Lestaurtinib_02724_R1,Plate:MR021",0.0706 µM
same,potency estimated from few doses,"[1]; compound concentrations:100 nM and 1000 nM (sheet 'Lestaurtinib' of Supplementary Table 1),run:Lestaurtinib_02724_R2,Plate:MR021",0.0577 µM
same,potency estimated from few doses,"[1]; compound concentrations:100 nM and 1000 nM (sheet 'Lestaurtinib' of Supplementary Table 1),run:Lestaurtinib_02724_R3,Plate:MR021",0.0868 µM
same,potency estimated from few doses,"[1]; compound concentrations:100 nM and 1000 nM (sheet 'Lestaurtinib' of Supplementary Table 1),run:Lestaurtinib_02741_R1,Plate:MR023",0.235 µM
same,potency estimated from few doses,"[1]; compound concentrations:100 nM and 1000 nM (sheet 'Lestaurtinib' of Supplementary Table 1),run:Lestaurtinib_02741_R2,Plate:MR023",0.213 µM
same,potency estimated from few doses,"[1]; compound concentrations:100 nM and 1000 nM (sheet 'Lestaurtinib' of Supplementary Table 1),run:Lestaurtinib_02741_R3,Plate:MR023",0.215 µM
same,potency estimated from few doses,"[1]; compound concentrations:100 nM and 1000 nM (sheet 'Lestaurtinib' of Supplementary Table 1),run:Lestaurtinib_02748_R2,Plate:MR024",0.0807 µM
same,potency estimated from few doses,"[1]; compound concentrations:100 nM and 1000 nM (sheet 'Lestaurtinib' of Supplementary Table 1),run:Lestaurtinib_02752_R1,Plate:MR025",0.0937 µM
same,potency estimated from few doses,"[1]; compound concentrations:100 nM and 1000 nM (sheet 'Lestaurtinib' of Supplementary Table 1),run:Lestaurtinib_02752_R2,Plate:MR025",0.0686 µM
same,potency estimated from few doses,"[1]; compound concentrations:100 nM and 1000 nM (sheet 'Lestaurtinib' of Supplementary Table 1),run:Lestaurtinib_02765_R1,Plate:MR026",0.165 µM
same,potency estimated from few doses,"[1]; compound concentrations:100 nM and 1000 nM (sheet 'Lestaurtinib' of Supplementary Table 1),run:Lestaurtinib_02766_R1,Plate:MR027",0.0565 µM
same,potency estimated from few doses,"[1]; compound concentrations:100 nM and 1000 nM (sheet 'Lestaurtinib' of Supplementary Table 1),run:Lestaurtinib_02768_R1,Plate:MR028",0.0516 µM
same,potency estimated from few doses,"[1]; compound concentrations:100 nM and 1000 nM (sheet 'Lestaurtinib' of Supplementary Table 1),run:Lestaurtinib_02768_R2,Plate:MR028",0.0616 µM
same,potency estimated from few doses,"[1]; compound concentrations:100 nM and 1000 nM (sheet 'Lestaurtinib' of Supplementary Table 1),run:Lestaurtinib_02768_R3,Plate:MR028",0.0744 µM
same,potency estimated from few doses,"[1]; compound concentrations:100 nM and 1000 nM (sheet 'Lestaurtinib' of Supplementary Table 1),run:Lestaurtinib_02795_R1,Plate:MR022",0.0553 µM
same,potency estimated from few doses,"[1]; compound concentrations:100 nM and 1000 nM (sheet 'Lestaurtinib' of Supplementary Table 1),run:Lestaurtinib_02795_R2,Plate:MR022",0.0634 µM
same,potency estimated from few doses,"[1]; compound concentrations:100 nM and 1000 nM (sheet 'Lestaurtinib' of Supplementary Table 1),run:Lestaurtinib_02802_R1,Plate:MR029",0.073 µM
same,potency estimated from few doses,"[1]; compound concentrations:100 nM and 1000 nM (sheet 'Lestaurtinib' of Supplementary Table 1),run:Lestaurtinib_02802_R2,Plate:MR029",0.0834 µM
same,potency estimated from few doses,"[1]; compound concentrations:100 nM and 1000 nM (sheet 'Lestaurtinib' of Supplementary Table 1),run:Lestaurtinib_02802_R3,Plate:MR029",0.0323 µM
same,potency estimated from few doses,"[1]; compound concentrations:100 nM and 1000 nM (sheet 'Lestaurtinib' of Supplementary Table 1),run:Lestaurtinib_02896_R1,Plate:MR030",0.0783 µM
same,potency estimated from few doses,"[1]; compound concentrations:100 nM and 1000 nM (sheet 'Lestaurtinib' of Supplementary Table 1),run:Lestaurtinib_02896_R3,Plate:MR030",0.0806 µM
same,potency estimated from few doses,"[1]; compound concentrations:100 nM and 1000 nM (sheet 'Lestaurtinib' of Supplementary Table 1),run:Lestaurtinib_03172_R1,Plate:MR031",0.0673 µM
same,potency estimated from few doses,"[1]; compound concentrations:100 nM and 1000 nM (sheet 'Lestaurtinib' of Supplementary Table 1),run:Lestaurtinib_03172_R3,Plate:MR031",0.0728 µM
same,potency estimated from few doses,"[1]; compound concentrations:100 nM and 1000 nM (sheet 'Lestaurtinib' of Supplementary Table 1),run:Lestaurtinib_03252_R1,Plate:MR032",0.0648 µM
same,potency estimated from few doses,"[1]; compound concentrations:100 nM and 1000 nM (sheet 'Lestaurtinib' of Supplementary Table 1),run:Lestaurtinib_03252_R2,Plate:MR032",0.0239 µM
same,potency estimated from few doses,"[1]; compound concentrations:100 nM and 1000 nM (sheet 'Lestaurtinib' of Supplementary Table 1),run:Lestaurtinib_03260_R2,Plate:MR033",0.0637 µM
same,potency estimated from few doses,"[1]; compound concentrations:100 nM and 1000 nM (sheet 'Lestaurtinib' of Supplementary Table 1),run:Lestaurtinib_03260_R3,Plate:MR033",0.0785 µM
same,potency estimated from few doses,"[2]; compound concentrations:100 nM and 1000 nM (sheet 'Lestaurtinib' of Supplementary Table 1),run:Lestaurtinib_02339_R1,Plate:MR001",0.963 µM
same,potency estimated from few doses,"[2]; compound concentrations:100 nM and 1000 nM (sheet 'Lestaurtinib' of Supplementary Table 1),run:Lestaurtinib_02339_R3,Plate:MR001",0.953 µM
same,potency estimated from few doses,"[2]; compound concentrations:100 nM and 1000 nM (sheet 'Lestaurtinib' of Supplementary Table 1),run:Lestaurtinib_02364_R1,Plate:MR002",0.713 µM
same,potency estimated from few doses,"[2]; compound concentrations:100 nM and 1000 nM (sheet 'Lestaurtinib' of Supplementary Table 1),run:Lestaurtinib_02364_R2,Plate:MR002",0.541 µM
same,potency estimated from few doses,"[2]; compound concentrations:100 nM and 1000 nM (sheet 'Lestaurtinib' of Supplementary Table 1),run:Lestaurtinib_02364_R3,Plate:MR002",0.553 µM
same,potency estimated from few doses,"[2]; compound concentrations:100 nM and 1000 nM (sheet 'Lestaurtinib' of Supplementary Table 1),run:Lestaurtinib_02367_R1,Plate:MR003",1.32 µM
same,potency estimated from few doses,"[2]; compound concentrations:100 nM and 1000 nM (sheet 'Lestaurtinib' of Supplementary Table 1),run:Lestaurtinib_02367_R3,Plate:MR003",0.892 µM
